Shown are actives, neighbours in structure and some others; about 10% of the full set was active somewhere.
ALOX12 inhib – qHTS Assay for Inhibitors of 12-hLO (12-human lipoxygenase); purified 12-hLO, xylenol orange hydroperoxide absorbance; AID 1452, 2008; Potency, µM (highest dose often 57.1 µM), for inactives: at the top dose activity change, negative = inhibition, actives largely listed as inhibitors; Polyunsaturated fatty acid lipoxygenase ALOX12 (Homo sapiens), P18054; 150,000 compounds, 0.12% hits; active means well fitted inhibition curve with a large enough effect; inconclusive means small, poorly fitted or top-dose-only effect; further: potency means the concentration at half of the fitted maximal effect; nearly all actives have a fitted effect of over 55% in size
Target sequence (P18054 whole entry, looked up): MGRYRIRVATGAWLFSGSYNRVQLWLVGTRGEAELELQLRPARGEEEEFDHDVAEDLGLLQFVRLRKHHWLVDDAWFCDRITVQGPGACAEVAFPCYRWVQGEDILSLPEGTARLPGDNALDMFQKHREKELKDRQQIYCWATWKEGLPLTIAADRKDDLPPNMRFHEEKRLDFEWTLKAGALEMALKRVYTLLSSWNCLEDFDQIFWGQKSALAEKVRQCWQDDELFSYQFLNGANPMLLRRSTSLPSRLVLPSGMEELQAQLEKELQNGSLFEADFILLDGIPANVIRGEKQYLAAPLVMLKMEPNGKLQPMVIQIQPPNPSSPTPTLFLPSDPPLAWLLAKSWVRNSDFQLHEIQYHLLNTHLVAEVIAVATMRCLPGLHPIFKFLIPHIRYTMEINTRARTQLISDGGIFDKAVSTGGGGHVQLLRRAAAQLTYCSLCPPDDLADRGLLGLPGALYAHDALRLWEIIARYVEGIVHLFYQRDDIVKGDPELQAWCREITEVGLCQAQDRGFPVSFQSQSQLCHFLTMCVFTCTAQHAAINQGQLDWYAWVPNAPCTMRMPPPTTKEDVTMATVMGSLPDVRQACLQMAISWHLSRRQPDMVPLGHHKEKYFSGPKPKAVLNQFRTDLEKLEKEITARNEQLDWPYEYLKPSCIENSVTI
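Purified human 12hLO (150 nM), preincubated 15 min with compound, then 40 uM arachidonic acid for 30 min, room temperature, Hepes pH 7.0 with 0.01% Triton X-100. Hydroperoxide detected by ferrous iron/xylenol orange; 573/405 nm absorbance ratio gives reaction progress.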
PNC assembly inh – High Content Assay for Compounds that inhibit the Assembly of the Perinucleolar Compartment; 140,000 compounds, 3.1% hits; AID 2417, 2010; PC3M PTB-GFP, PNC prevalence imaging, 16 h; hits give low values; activity change (PNC), negative = inhibition, % at 10 µM;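 active means readout at or below -70, meaning at least 70% loss of cells showing the perinucleolar compartment, a nuclear body marking cancer cells; inconclusive means readout between -30 and a set limit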;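 further: plate controls were DMSO wells for no effect and camptothecin positive control wells for full effect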
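Read-out is percentage of cells bearing a perinucleolar compartment, from automated 20x imaging of fixed, Hoechst-stained PC3M PTB-GFP cells. Cells were seeded 4 h, then exposed 16 h to compound (23 nl of library stock) in duplicate plates.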
ALDH1A1 block – qHTS Assay for Inhibitors of Aldehyde Dehydrogenase 1 (ALDH1A1) | Purified ALDH1A1, NADH fluorescence, propionaldehyde substrate | Potency, µM (series often up to 75.3 µM), inactives show at the top dose activity, negative = inhibition, actives largely listed as inhibitors | 220,000 compounds, 7.3% hits | AID 1030, 2008;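 further: potency means the concentration at half of the fitted maximal effect; plate controls were no enzyme wells and a reference inhibitor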
Lamin A splicing – qHTS Assay for Modulators of Lamin A Splicing; 200,000 compounds, 0.01% hits; Potency, µM (series often up to 46.1 µM), for the others: at the top dose ratio change, negative = inhibition, actives largely listed as inhibitors; HeLa LMNA splicing GFP/RFP minigene ratio, 48 h; active means well fitted inhibition curve with a large enough effect in the signal ratio, with a control signal flat, not every such curve was filed as active; inconclusive means small, poorly fitted or top-dose-only effect, or effect the other way, or a change in a side signal; the % refers to the signal ratio; further: potency means the concentration at half of the fitted maximal effect
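Read-out is the ratio of GFP to DsRed2 object intensity, acquired by 488 nm laser-scanning cytometry on HeLa lamin A-EGFP minigene reporter cells. Compound incubation 48 hrs at 37 °C in Opti-MEM with 2% FBS; DMSO 0.5% final.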
HPGD inh – qHTS Assay for Inhibitors of HPGD (15-Hydroxyprostaglandin Dehydrogenase) | purified HPGD, NADH fluorescence kinetic, PGE2 substrate | 150,000 compounds, 4.3% hits | 15-hydroxyprostaglandin dehydrogenase [NAD(+)] (Homo sapiens), P15428 | Potency, µM, for the others: at the top dose activity change, negative = inhibition, usual class: inhibitors | AID 894, 2007; further: potency means the concentration at half of the fitted maximal effect
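NADH formation kinetics: reaction with 30 uM PGE2 and 1 mM NAD+ (final), 20 nM enzyme, Tris-HCl pH 8 with Tween 20, after 15 min compound preincubation at room temperature. Fluorescence change, last versus first of five reads.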
* marks the source's active call; other numbers are inactive results; [ ] = remark or other dose. Unless noted, the call rests on the fitted dose curve; in most records, active means well fitted inhibition curve with a large enough effect (not every such curve was filed as active); inconclusive means small, poorly fitted or top-dose-only effect, or another doubt; inactive means no such curve, though single readings can be large or run the other way. Unless noted, on the % scale 0 is the no-effect control and ±100 the full control effect.

`Clc1ccc(-c2nnc3sc(Cc4cccs4)nn23)cc1` gave ALOX12 inhib -6%, PNC assembly inh -9, ALDH1A1 block 22µM*, Lamin A splicing inconclusive and HPGD inh -11%.
CCOC(=O)c1c(NC(=O)c2cc3nc(-c4ccc(Br)cc4)cc(C(F)(F)F)n3n2)sc(C(C)=O)c1C was read as Lamin A splicing 5%[46 µM].
`O=C(NCc1ccccc1)c1cccc(COc2ccccc2Cl)c1` gave ALOX12 inhib -7%, PNC assembly inh -6, ALDH1A1 block 3%, Lamin A splicing inconclusive and HPGD inh inconclusive.
`COc1cc(CNCCc2c[nH]c3ccccc23)cc(Cl)c1OCC(N)=O` gave ALDH1A1 block 16µM* and Lamin A splicing inconclusive.
For S=C1SCN(Cc2cccnc2)CN1Cc1cccnc1 the results were ALDH1A1 block 14µM*.
`CCc1ccc(NC(=O)CSC2=Nc3ccccc3C3=NC(CCC(=O)NCc4cccs4)C(=O)N23)cc1` (stereo not drawn) gave Lamin A splicing 3%[46 µM].
Screening Cc1cccc(N(C(=O)Nc2ccc(Cl)cc2)C2=NCC(C)S2)n1 (stereo not drawn) returned ALDH1A1 block 6% and Lamin A splicing 17%[46 µM].
Screening CCCCOC(=O)C1=C(C)Nc2nnnn2C1c1ccc(OC)c(OC)c1OC (stereo not drawn) returned ALOX12 inhib -2%, PNC assembly inh -20, ALDH1A1 block 8%, Lamin A splicing -3% and HPGD inh -1%.
For Clc1ccc(/C=C\c2nc(Cl)c(-c3ccc(Cl)cc3)c(Cl)n2)cc1 the results were ALOX12 inhib -2%[11.4 µM], ALDH1A1 block inconclusive and HPGD inh -9%.
`CO[C@@H]1COC(=O)CC=C[C@@H](C)[C@@H]2C=C[C@H](O)[C@@H](COC(=O)[C@H](C)NC(=O)CC=C[C@H]1C)O2` gave ALDH1A1 block 1%[13.5 µM].
Screening COC(=O)c1cccc(NC(=O)c2cc(OC)c(OC)c(OC)c2Br)c1 returned ALOX12 inhib -6%, PNC assembly inh 3, ALDH1A1 block 40µM*, Lamin A splicing -13% and HPGD inh inconclusive.
Screening O=C(NCCc1ccccc1)c1cnc2sc(N3CCCCCC3)nn2c1=O returned Lamin A splicing 4%[46 µM].
For O=C1CCCC2=C1C(c1ccc(Br)cc1)c1c([nH]c(=S)[nH]c1=O)N2 (stereo not drawn) the results were ALOX12 inhib inconclusive, PNC assembly inh -13, ALDH1A1 block inconclusive, Lamin A splicing -4% and HPGD inh 7.1µM*.
`Cc1ccc(-n2ncc(C(=O)NCc3ccccc3)c2C2CCN(C(=O)OC(C)(C)C)CC2)cc1` gave Lamin A splicing -17%[46 µM].
Screening COCCn1c(=O)c(-c2ccc(F)cc2)nc2cnc(Nc3cccc(OC)c3)nc21 returned ALDH1A1 block 14% and Lamin A splicing inconclusive.
For COCC(=O)Nc1ccc(OC)c(Cl)c1 the results were ALDH1A1 block -6%.
`O=C1C2ON(c3ccccc3)C(c3ccncc3)C2C(=O)N1c1ccc(Br)cc1` (stereo not drawn) gave ALOX12 inhib -2%, PNC assembly inh 14, ALDH1A1 block inconclusive and Lamin A splicing 0%.
Screening CC(C)(Oc1ccc(Cl)cc1)C(=O)NCc1ccco1 returned ALOX12 inhib -25%, PNC assembly inh inconclusive, ALDH1A1 block 13µM*, Lamin A splicing 3% and HPGD inh -21%.
`CC1(C)CC(=O)C2=C(C1)OC1=C(C2)C(=O)CC(C)(C)C1` gave ALOX12 inhib 2%, PNC assembly inh 22, ALDH1A1 block 18µM*, Lamin A splicing -10% and HPGD inh -18%.
`COc1c(Cl)cc(-c2noc(C)c2C(=O)NCc2ccc3c(c2)OCO3)cc1Cl` gave ALOX12 inhib -1%, PNC assembly inh 10, ALDH1A1 block 0.71µM*, Lamin A splicing -8% and HPGD inh -6%.
For Cn1cnc([N+](=O)[O-])c1Nc1ccc(O)cc1 the results were ALOX12 inhib -13%, PNC assembly inh -23, ALDH1A1 block 25µM* and Lamin A splicing 1%.
For CN(C)c1ccc(C(=O)Nc2cc(C(F)(F)F)ccc2-n2cncn2)cc1 the results were ALOX12 inhib -3%, PNC assembly inh -92*, ALDH1A1 block inconclusive, Lamin A splicing 13% and HPGD inh -23%.
O=[N+]([O-])c1c(NCCCO)cc(Sc2nc3ccccc3s2)c2nonc12 was read as ALOX12 inhib -8%, PNC assembly inh 47, ALDH1A1 block 16µM*, Lamin A splicing inconclusive and HPGD inh 2.8µM*.
`O=C(C(Cl)Cl)N1CCN(Cc2ccccc2)CC1` gave ALOX12 inhib 1%, PNC assembly inh 27, ALDH1A1 block 1.8µM*, Lamin A splicing -14% and HPGD inh -21%.
For O=C(N/N=C/c1ccc(O)cc1)c1cccc(N/N=C/c2ccc(O)cc2)c1 the results were ALDH1A1 block 22µM*.
CN(C)c1ccc(CNC(=O)c2cnc3sc(N4CCOCC4)nn3c2=O)cc1 was read as Lamin A splicing -14%[46 µM].
For Cc1csc2nc(CSc3nc4ccccc4o3)c(Br)n12 the results were ALOX12 inhib -3%, PNC assembly inh 16, ALDH1A1 block 22µM*, Lamin A splicing 1% and HPGD inh 14µM*.
COc1cc(/C=C2\SC(=O)N(c3cccc(Cl)c3)C2=O)cc([N+](=O)[O-])c1O was read as ALDH1A1 block 0.89µM*.
`COc1ccc(NC(=O)N2CCCC3(CCN(C(=O)c4cnccn4)CC3)C2)cc1` gave ALOX12 inhib 1%, ALDH1A1 block 4% and HPGD inh -2%.
`COc1cccc(/C=C/C(=O)c2ccc(NS(=O)(=O)c3ccc(C)cc3)cc2)c1` gave ALOX12 inhib -13%, PNC assembly inh inconclusive, ALDH1A1 block -8%, Lamin A splicing inconclusive and HPGD inh -16%.

Screens (PubChem)
